Values joined by “and” are separate entries in the source; they are usually repeats but may differ in a detail not shown here. Equal entries are not always repeated. The panel holds about 83,000 compounds, 20% with a hit somewhere; the sample as a whole holds those more often.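 Assay: single dose, 48 h. Readout: percent growth (0 = no net growth; negative = cell death). Active: <10.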 Active and inactive are the calls of the source.
Tests used:
Assay in all cases: NCI-60 one-dose screen, 48 h (100 = growth as untreated, 0 = no growth, -100 = all killed)
SK-MEL-2 melanoma = settings: 10 µM
EKVX NSCLC = settings: 10 µM
SN12C renal = settings: 10 µM
UO-31 renal = settings: 10 µM
TK-10 renal = settings: 10 µM unless noted
ACHN renal = settings: 10 µM
CAKI-1 renal = settings: 10 µM
A498 renal = settings: 10 µM
HL-60(TB) leukemia = settings: 10 µM
MOLT-4 leukemia = settings: 10 µM
SR leukemia = settings: 10 µM
RPMI-8226 leukemia = settings: 10 µM
OVCAR-8 ovarian = settings: 10 µM
OVCAR-5 ovarian = settings: 10 µM
OVCAR-4 ovarian = settings: 10 µM
SK-OV-3 ovarian = settings: 10 µM
IGROV1 ovarian = settings: 10 µM
OVCAR-3 ovarian = settings: 10 µM
HS 578T breast = settings: 10 µM
CCRF-CEM leukemia = settings: 10 µM

Measured: growth

O=C1C(=O)c2ccccc2-c2ccccc21
active: SK-MEL-2 melanoma -50.3% | EKVX NSCLC -96.9% | SN12C renal -61.5% | UO-31 renal -86.4% | TK-10 renal -97.9% | ACHN renal -94.3% | CAKI-1 renal -100% | HL-60(TB) leukemia -42.4% | MOLT-4 leukemia -26.9% | SR leukemia 0.843% | RPMI-8226 leukemia -32.7% | OVCAR-8 ovarian -97.6% | OVCAR-5 ovarian -63.8% | OVCAR-4 ovarian -100% | IGROV1 ovarian -61.7% | OVCAR-3 ovarian -91% | HS 578T breast -20.1%
inactive: A498 renal 88.9% | SK-OV-3 ovarian 93.7%

CN(CCCl)c1ccc(/C=C/C2=[N+](C)c3ccccc3C2(C)C)cc1
active: SN12C renal 1.3% | HL-60(TB) leukemia -29.5% | MOLT-4 leukemia -13.1% | SK-OV-3 ovarian -3.38% | OVCAR-3 ovarian -10.6%
inactive: SK-MEL-2 melanoma 46% | EKVX NSCLC 54.6% | UO-31 renal 87.3% | TK-10 renal 54.7% | ACHN renal 85.2% | CAKI-1 renal 102% | A498 renal 66.3% | RPMI-8226 leukemia 10.6% | OVCAR-8 ovarian 13.1% | OVCAR-5 ovarian 70.8% | OVCAR-4 ovarian 37.6% | IGROV1 ovarian 35.1% | HS 578T breast 60.1%

CC(C)c1cc([N+](=O)[O-])cc([N+](=O)[O-])c1O
inactive: SK-MEL-2 melanoma 94% | EKVX NSCLC 110% | SN12C renal 103% | UO-31 renal 85.8% | TK-10 renal 98.6% | ACHN renal 103% | CAKI-1 renal 99% | A498 renal 108% | HL-60(TB) leukemia 62.2% | CCRF-CEM leukemia 103% | MOLT-4 leukemia 98.2% | RPMI-8226 leukemia 116% | OVCAR-8 ovarian 104% | OVCAR-5 ovarian 107% | OVCAR-4 ovarian 115% | SK-OV-3 ovarian 100% | IGROV1 ovarian 111% | OVCAR-3 ovarian 105% | HS 578T breast 101%

CC/C(=C/c1ccc(OC)cc1)[N+](=O)[O-]
active: SN12C renal -43.7% | UO-31 renal -61.6% | TK-10 renal -9.47% | ACHN renal -43% | CAKI-1 renal 1.94% | CCRF-CEM leukemia -9.4% | MOLT-4 leukemia 3.8% | SR leukemia 1.84% | RPMI-8226 leukemia -8.7% | OVCAR-8 ovarian 1.78%
inactive: SK-MEL-2 melanoma 27% | EKVX NSCLC 78% | A498 renal 85.5% | OVCAR-5 ovarian 10.9% | OVCAR-4 ovarian 62% | SK-OV-3 ovarian 104% | IGROV1 ovarian 11.7% | HS 578T breast 90.2%

CC(=O)Nc1c2sscc-2n(C)c1=O
active: SK-MEL-2 melanoma -76% | EKVX NSCLC -98.8% | SN12C renal -98.5% | UO-31 renal -100% | TK-10 renal -100% | ACHN renal -100% | CAKI-1 renal -100% | A498 renal -100% | MOLT-4 leukemia -58% | SR leukemia -27.4% | RPMI-8226 leukemia -51.8% | OVCAR-5 ovarian -60.4% | OVCAR-4 ovarian -96.4% | SK-OV-3 ovarian -100% | IGROV1 ovarian -88.4% | HS 578T breast -57%

CS(=N)(=O)CCC(N)C(=O)O (stereo not drawn)
inactive: SK-MEL-2 melanoma 107% | EKVX NSCLC 109% | SN12C renal 102% | UO-31 renal 95.1% | TK-10 renal 94.1% | ACHN renal 103% | CAKI-1 renal 83.2% | A498 renal 129% | MOLT-4 leukemia 112% | SR leukemia 99.9% | RPMI-8226 leukemia 107% | OVCAR-8 ovarian 98% | OVCAR-5 ovarian 85.3% | OVCAR-4 ovarian 104% | SK-OV-3 ovarian 108% | IGROV1 ovarian 87.5% | HS 578T breast 104%

COc1cc(/C=C(/C)[N+](=O)[O-])ccc1O
active: UO-31 renal -10.8% and -16.8% | CAKI-1 renal -0.672% | HL-60(TB) leukemia -17.3% and -34.3% | CCRF-CEM leukemia -35% | MOLT-4 leukemia -3.07% and 1.18% | RPMI-8226 leukemia -21.5%
-39.8% (active) and 16.4% (inactive): ACHN renal
inactive: SK-MEL-2 melanoma 19.6% and 72.1% | EKVX NSCLC 84.6% | SN12C renal 27.5% and 23.2% | A498 renal 87.9% and 100% | OVCAR-8 ovarian 37.5% and 27.1% | OVCAR-5 ovarian 83.5% and 60.3% | OVCAR-4 ovarian 50.6% | SK-OV-3 ovarian 92.5% and 90.2% | IGROV1 ovarian 26.4% and 21.3%
48.5% (inactive) and -8.96% (active): HS 578T breast
-21.2% (active) and 61.7% (inactive): TK-10 renal

COc1cc(/C=C\[N+](=O)[O-])ccc1O
-14.8% (active) and 27.5% (inactive): RPMI-8226 leukemia
inactive: SK-MEL-2 melanoma 87.7% and 93.5% | EKVX NSCLC 108% and 91.7% | SN12C renal 67.3% and 94.1% | UO-31 renal 44.5% and 70.1% | TK-10 renal 23.5% and 87.1% | ACHN renal 13.4% and 82.9% | CAKI-1 renal 74.4% | A498 renal 97.6% and 102% | MOLT-4 leukemia 27% and 79.2% | OVCAR-8 ovarian 65.9% and 93.9% | OVCAR-5 ovarian 93.6% and 105% | OVCAR-4 ovarian 92.6% and 113% | SK-OV-3 ovarian 101% and 97% | IGROV1 ovarian 80.8% and 75.4% | HS 578T breast 106% and 94.5%

CN(C)CC1(N)C(=O)NC(=O)NC1=O
inactive: SK-MEL-2 melanoma 101% | EKVX NSCLC 103% | SN12C renal 96.8% | UO-31 renal 96.3% | TK-10 renal 97.9% | ACHN renal 101% | CAKI-1 renal 96.4% | A498 renal 54.9% | MOLT-4 leukemia 99% | SR leukemia 101% | RPMI-8226 leukemia 100% | OVCAR-8 ovarian 105% | OVCAR-5 ovarian 97.8% | OVCAR-4 ovarian 103% | SK-OV-3 ovarian 98.2% | IGROV1 ovarian 108% | HS 578T breast 98.1%

COc1cc2c(cc1OC)C13CCN4CC5=CCOC6CC(=O)N2C1C6C5CC43 (stereo not drawn)
inactive: SK-MEL-2 melanoma 116% and 77.5% | EKVX NSCLC 105% and 114% | SN12C renal 97.3% and 91.3% | UO-31 renal 87.9% and 92.8% | TK-10 renal 112% and 138% | ACHN renal 99.6% and 107% | CAKI-1 renal 103% and 104% | A498 renal 108% and 87.2% | HL-60(TB) leukemia 127% and 80.1% | CCRF-CEM leukemia 100% and 76.3% | MOLT-4 leukemia 109% and 86.6% | RPMI-8226 leukemia 56.5% | OVCAR-8 ovarian 99.7% and 113% | OVCAR-5 ovarian 98.2% and 83.9% | OVCAR-4 ovarian 113% and 102% | SK-OV-3 ovarian 101% and 114% | IGROV1 ovarian 106% | OVCAR-3 ovarian 115% and 107% | HS 578T breast 114% and 96.4%

C[CH2][Hg][S]c1ccccc1C(=O)O
active: SK-MEL-2 melanoma -52.4% | SN12C renal -60.6% | UO-31 renal -61.8% | TK-10 renal -94.2% | ACHN renal -92.9% | CAKI-1 renal -95.2% | HL-60(TB) leukemia -17.6% | MOLT-4 leukemia 0.484% | RPMI-8226 leukemia -17.6% | OVCAR-8 ovarian -98.1% | OVCAR-4 ovarian -36.6% | HS 578T breast -1.53%
inactive: EKVX NSCLC 63.6% | A498 renal 18.1% | SK-OV-3 ovarian 21.1% | IGROV1 ovarian 16.9%

O=[N+]([O-])c1cc[n+]([O-])c2ccccc12
active: SK-MEL-2 melanoma -56.2% | EKVX NSCLC -3.54% | SN12C renal -27.5% | UO-31 renal -29.5% | TK-10 renal -22.6% | ACHN renal -42.4% | CAKI-1 renal -28% | A498 renal -34.7% | HL-60(TB) leukemia -26.9% | CCRF-CEM leukemia -11.1% | MOLT-4 leukemia 3.5% | RPMI-8226 leukemia -7.21% | OVCAR-8 ovarian -31.1% | OVCAR-5 ovarian -13.7% | OVCAR-4 ovarian -99.6% | SK-OV-3 ovarian -18.4% | IGROV1 ovarian -24.3% | OVCAR-3 ovarian 4.56%
inactive: HS 578T breast 18.7%

O=[N+]([O-])/C=C/c1ccc(Cl)cc1[N+](=O)[O-]
active: UO-31 renal -45.7% | MOLT-4 leukemia 2.69% | RPMI-8226 leukemia -11.3% | OVCAR-4 ovarian 10% | OVCAR-3 ovarian -31.5% | HS 578T breast -6.61%
inactive: SK-MEL-2 melanoma 102% | EKVX NSCLC 81.8% | SN12C renal 63.2% | TK-10 renal 75.3% | ACHN renal 30.3% | CAKI-1 renal 47.7% | A498 renal 106% | OVCAR-8 ovarian 17.8% | OVCAR-5 ovarian 75.2% | SK-OV-3 ovarian 99.2% | IGROV1 ovarian 17.8%

COc1ccccc1[As]=[As]c1ccccc1OC (stereo not drawn)
active: SK-MEL-2 melanoma -86.9% | EKVX NSCLC -67.7% | SN12C renal -83.3% | UO-31 renal -93.1% | TK-10 renal -95.8% | ACHN renal -96.9% | CAKI-1 renal -86.5% | A498 renal -96.3% | HL-60(TB) leukemia -37.1% | CCRF-CEM leukemia 2.34% | MOLT-4 leukemia -9.7% | RPMI-8226 leukemia -15.1% | OVCAR-8 ovarian -83.1% | OVCAR-5 ovarian -93.2% | OVCAR-4 ovarian -85.1% | SK-OV-3 ovarian -99.7% | IGROV1 ovarian -76.9% | OVCAR-3 ovarian -93.3% | HS 578T breast -11.6%
